Spn DPM-DC inh = blocks S. pneumoniae diphosphomevalonate decarboxylase; purified DPM-DC, PK/LDH coupled NADH fluorescence; calls only at 10 µM; 65,000 tested, 0.49% active;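 active means the 320 compounds with the highest percent inhibition in the single-dose primary screen, excluding strongly autofluorescent ones, cut at about 32% in these data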;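 further: kinetic rate of NADH fluorescence loss reporting ADP formed by the decarboxylase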
Fluor 339 460 = intrinsic fluorescence of library compounds, ex339/em460 – biochemical, MLSMR library, data from DPM-DC assay, artefact control, profiling panel. compound autofluorescence, ex339/em460 nm, NADH buffer; active compounds read high; 1 = no-compound wells, NADH background. fluorescence fold increase at 10 µM. 65,000 tested, 5.5% active;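 active means at 10 µM, mean starting fluorescence two-fold or more over control wells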;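 further: signal is the first read of a kinetic run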
Spn MK inh = inhibitors of Streptococcus pneumoniae mevalonate kinase; purified MK, PK/LDH-coupled NADH absorbance 340 nm; inhibition, % at 10 µM; 65,000 tested, 0.48% active;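 active means ranked among the strongest by inhibition in the single 10 µM screen, a fixed top-ranked set picked for dose follow-up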
Abs 340nm = compounds absorbing at 340 nm; compound absorbance at 340 nm, fold over control; fold change at 10 µM; 65,000 tested, under 10 active;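 active means at 10 µM dose, initial 340 nm absorbance at least 2 fold that of control wells; inactive means change under 2 fold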;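 further: initial absorbance extrapolated from kinetic A340 decline of NADH oxidation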
NADH coupling = blocks coupling enzymes of NAD/NADH assays; 65,000 tested, 0.02% active; IC50, µM (top dose mostly 10 µM); AID 774; coupled PK/LDH NADH assays, four targets;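 active means single-dose screening hits from any of four coupled enzyme assays that gave an IC50 when retested across doses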;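 further: the DPM-DC format reads NADH fluorescence rather than 340 nm absorbance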
Spn PMK inh = blocks S. pneumoniae phosphomevalonate kinase; 65,000 tested, 0.49% active; inhibition, % at 10 µM; purified PMK, PK/LDH-coupled NADH absorbance 340 nm;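 active means top-ranked compounds by inhibition in the single 10 µM screen, taking a fixed number of the strongest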
Hits are given with their value; – = inactive; · = no result given; + = active, no number; [ ] = another dose, or the depositor's remark. An excerpt weighted towards active compounds, which were near 6.8% of everything screened.

SMILES	Spn DPM-DC inh	Fluor 339 460	Spn MK inh	Abs 340nm	NADH coupling	Spn PMK inh
CCOCCCn1c(=N)c(C(=O)NCc2ccc3c(c2)OCO3)cc2c(=O)n3cccc(C)c3nc21	–	2.7	–	–	–	–
CCOc1ccc(N(CC(=O)NC2CCCC(C)C2C)S(=O)(=O)c2c(C)noc2C)cc1 (centres undefined)	+	–	–	–	–	–
COc1ccc(C2Nc3ccccc3C(=O)N2O)cc1OC (centres undefined)	–	–	–	–	–	–
O=C(c1cc2c(s1)-c1ccccc1OC2)N1CCN(c2ccccn2)CC1	·	2.15	–	–	–	–
Fc1ccc(-c2cc3nc(-c4ccccc4)cc(N4CCOCC4)n3n2)cc1	·	2.1	–	–	–	–
COc1ccc(-c2cc(C(=O)N3CCN(c4ccccn4)CC3)c3ccccc3n2)cc1	–	2.7	–	–	–	–
O=C(NC1CCCCC1)C(c1ccccc1)N1CCCC1 (centres undefined)	–	–	–	–	–	–
COc1ccc(C2=CC(c3ccc(C)cc3)n3nnnc3N2)cc1 (centres undefined)	–	–	–	–	–	–
CCOc1ccc(-c2cc(C(=O)N3CCN(C)CC3)c3ccccc3n2)cc1	·	5.2	–	–	–	–
COC(=O)C1=CN(C)C=C(C(=O)OC)C1c1ccc(O)c(OC)c1	–	–	–	–	–	–
CCOc1ccccc1COC(=O)c1cccc(-n2cnnn2)c1	–	–	–	–	–	–
CCOC(=O)C1=C(C)Nc2nc(SC)nn2C1c1ccc(C(=O)OC)cc1 (centres undefined)	–	–	–	–	–	–
Cc1c(C)c2cc(Cl)c(O)c(CN3CCCCC3)c2oc1=O	·	2.48	–	–	–	–
CN(c1ccc(F)cc1)S(=O)(=O)c1ccc2[nH]cc(C(=O)O)c(=O)c2c1	–	–	–	–	–	–
CCC(=O)Nc1ccc(NC(=O)c2ccccn2)cn1	–	–	+	–	–	–
Cc1ccccc1-n1c(SCc2cc(=O)n3ccccc3n2)nc2[nH]ncc2c1=O	–	2.22	–	–	–	–
COc1ccc(Cn2c3nc4ccccc4nc3c3c(=O)n(Cc4ccco4)c(C)nc32)cc1	–	–	–	–	–	–
COc1ccc(-c2cc3nc(-c4ccccc4)cc(N4CCC5(CC4)OCCO5)n3n2)cc1	·	4.8	–	–	–	–
CCCCC(=O)Nc1nn(C)c2nc3c(C)cccc3cc12	–	2.4	–	–	–	–
O=C(c1ccccc1)c1ccc2nc(N3CCN(C(=O)c4ccco4)CC3)c3nncn3c2c1	–	–	–	–	–	–
O=C1CCCc2c1nc(-c1ccco1)n2O	·	3.9	–	–	–	–
CCOC(=O)c1c(C)oc2c(CN3CCN(C)CC3)c(Br)c(OC)c(O)c12	–	–	–	–	–	–
Nc1cnn(C2CCCO2)c(=O)n1 (centres undefined)	–	–	–	–	–	–
COc1ccc2nc(NC(=O)CCc3nc(-c4ccccc4F)no3)sc2c1	–	–	–	–	–	–
CCc1ccc(S(=O)(=O)NCc2cn3ccsc3n2)s1	+	–	–	–	–	–
SMILES	Spn DPM-DC inh	Fluor 339 460	Spn MK inh	Abs 340nm	NADH coupling	Spn PMK inh
O=C(OCC#CCSc1nnc(-c2cccc3ccccc23)o1)c1cccs1	–	2.2	–	–	–	–
O=C(c1ccco1)N1CCN(c2ncnc3c(-c4ccccc4)nsc23)CC1	–	–	–	–	–	–
Cn1c2ccccc2c2c(C(=O)NCCCN3CCCC3=O)cn(C3CCCCC3)c(=O)c21	·	2.5	–	–	–	–
O=P(O)(CCc1ccncc1)CN1CCCCC1	–	–	–	–	–	–
CC(C)Cc1[nH]c(=O)c(C#N)c2c1CCCC2	–	–	–	–	–	–
Cc1cccn2c(=O)c3cc(C(=O)NCCN4CCOCC4)c(=N)n(CCc4ccccc4)c3nc12	·	2.3	–	–	–	–
COc1ccccc1N1C(=O)c2ccccc2NC1c1ccncc1 (centres undefined)	·	2.1	–	–	–	–
CC1Oc2ccccc2N(CC(=O)N(Cc2ccccc2)Cc2ccccn2)C1=O (centres undefined)	–	–	–	–	–	–
CCOc1ccc(-c2nc(C#N)c(NCC(C)C)o2)cc1	·	2.4	–	–	–	–
CCc1nnc(NC(=O)C2CCCN2S(=O)(=O)c2ccc(F)cc2)s1 (centres undefined)	–	–	–	–	–	–
Cc1ccc(NC(=O)c2ccccc2O)cc1	–	–	–	–	–	–
COc1ccccc1C(=O)N1CCN(c2ccccn2)CC1	–	–	–	–	–	–
CN(C)C(=O)COc1ccc2cc(-c3ccccc3)c(=O)oc2c1	·	3	–	–	–	–
Cc1ccc2nc3c(cc(C#N)c(=O)n3CC3CCCO3)c(=O)n2c1 (centres undefined)	·	3.8	–	–	–	–
Cc1cccc(N2CCN(c3nc4ccc(Cl)cc4n4cnnc34)CC2)c1C	·	2.1	–	–	–	–
CC1CC(C)CN(C(=O)Cn2c(=O)n(CCCCC(=O)NCc3ccco3)c(=O)c3ccccc32)C1 (centres undefined)	–	–	–	–	–	–
Cc1ccc(-c2oc3ccccc3c(=O)c2O)cc1	–	–	–	–	–	–
Cc1cc(O)c(C=Nc2cccc(Cl)c2)c(=O)o1	+	–	–	–	–	–
O=C(O)CS(=O)(=O)CC(=O)O	–	–	–	–	–	–
Cc1cc(N2CCN(C(=O)c3ccco3)CC2)n2nc(C)c(-c3ccccc3)c2n1	–	–	–	–	–	–
O=C(CN1C(=O)C2CC=CCC2C1=O)Nc1nc2ccccc2[nH]1 (centres undefined)	–	–	–	–	–	–
c1ccc(-c2noc(-c3cccc4ccccc34)n2)cc1	–	2.52	–	–	–	–
CCC(=O)Nc1cc(NC(=O)CSc2nnc(C(C)C)n2CC)ccc1C	–	–	–	–	–	–
CC/C(=N\O)c1ccc(O)c(OC)c1	–	–	–	–	–	–
Cc1cccc(S(=O)(=O)Nc2nc3ccccc3nc2NCc2ccco2)c1	–	–	–	–	–	–
Cn1c(=O)c2c(nc(CN3CCOCC3)n2CCCO)n(C)c1=O	–	–	–	–	–	–
Brc1ccc2ncnc(Nc3ccc(N4CCOCC4)cc3)c2c1	–	–	–	–	–	–
c1ccc2c(N3CCCCC3)nc(N3CCCCC3)nc2c1	–	–	–	–	–	–
COc1ccc(N(CC(=O)Nc2cc(OC)ccc2OC)S(C)(=O)=O)cc1	–	–	51	–	–	–
CCN(CC)CCN(Cc1cc2cc(C)ccc2[nH]c1=O)C(=O)Nc1ccccc1OC	–	–	–	–	–	–
